This is an account of results in ChEMBL document CHEMBL3988442, “University of Dundee, Small-Polar-MMV Screening Library” (2021).

Screen size: about 48,000 compounds; about 13,000 (27%) showed an effect of 50% or more. Some of the results follow.

This assay concerns Wolbachia pipientis. As to the kind of experiment: Anti-Wolbachia Cell-Based Screen. In kind it is functional. On the set-up: scale not given: in the data most compounds retested in dose-response had high values. The following applies: 5 µM.
As to `COCCOc1ccc(NC(=O)N(CC2CCOC2)C2CC2)cn1` (configuration not stated), the “Percent Effect” value was -6.429%.
On to `C[C@@H]1CN(C(=O)c2cc(Cn3cnc4ccccc43)on2)C[C@H](C)O1`, for which the “Percent Effect” value worked out at -0.2425%.
The same measure for `CCc1nccn1-c1cncc(C2CCCN2CC(=O)N2CCCC2)n1` (configuration not stated): 115.3%.
With `Cc1nc(N)sc1C(=O)N1CCC(C(O)Cc2ccccc2)CC1` (configuration not stated), the “Percent Effect” value turned out to be 104.4%.
Turning to `COc1ccccc1CC(=O)NCc1c(C)nc2cc(=O)[nH]n2c1C`, the “Percent Effect” value is reported as -0.07038%.
As for `O=C(CNCC1(O)CCCN(Cc2cccc(F)c2F)C1=O)NC1CC1` (configuration not stated), the “Percent Effect” value is -1.283%.
Regarding `COc1ccc2cc(C3CN(C(=O)COC(C)C)CCO3)ccc2c1` (configuration not stated), the “Percent Effect” value was -0.3239%.
On to `CN(C)S(=O)(=O)N1CC[C@]2(O)CCN(c3ncccn3)C[C@@H]2C1`, for which the “Percent Effect” value was 8.402%.
With `Cc1ccc(NC2CCN(C(=O)Cc3csc(C)n3)CC2)nn1`, the “Percent Effect” value was found to be 1.97%.
Regarding `CCOCCN1CCN(CC(=O)N2CCCC2)CC1CC` (configuration not stated), the “Percent Effect” value turned out to be 98.08%.
The result for `CC(CC(=O)N1CCCS1(=O)=O)c1ccccc1C(F)(F)F` (configuration not stated) reads -9.75%.
Turning to `O=C(O)C(F)(F)F.O=C(c1ccccn1)N1CCc2ncc(Cn3cccn3)n2CC1`, the “Percent Effect” value amounted to 108.7%.
Take `CCS(=O)(=O)N1CCOC2(COCCN(C(C)=O)C2)C1` (configuration not stated): the “Percent Effect” value is listed as -3.912%.
Take `CCc1cc(NCc2cccnc2N2CCCCC2)n2ncnc2n1`: the “Percent Effect” value was -26.62%.
Regarding `CN(Cc1ncc(-c2ccccc2)o1)CC1CCCN1c1cccnn1` (configuration not stated), the “Percent Effect” value is on record as 1.26%.
Consider `CC(C)(C)c1ccc(C2(C(=O)NCCS(N)(=O)=O)CC2)cc1`, for which the “Percent Effect” value worked out at -15.99%.
On to `Cc1ccccc1CN(C)C(=O)CN1CCOC(Cn2cccn2)C1` (configuration not stated), for which the “Percent Effect” value is given as 111%.
As for `Cc1nn(C)c(C)c1CC(=O)NCc1cccnc1N1CCOCC1`, the “Percent Effect” value is given as 92.54%.
Regarding `CC(C)c1nc(C2CCCN(Cc3nnc(C4CC4)o3)C2)no1` (configuration not stated), the “Percent Effect” value was -2.987%.
`CCc1n[nH]c(C2CN(C(=O)c3ncoc3CC)CCO2)n1` (configuration not stated): the “Percent Effect” value came out at 97.1%.
On to `COCC1CN(C(=O)CNC(C)=O)Cc2ncnn2C1` (configuration not stated), for which the “Percent Effect” value amounted to 6.87%.
The result for `CCc1cc(-c2nccn2-c2ccccc2CN2CCOCC2)on1` reads 1.321%; that for `Cc1nn(C)c(C)c1NC(=O)CNc1cc(C(F)(F)F)ccc1F`, -4.216%.
Turning to `Cc1nc(CNC(=O)CCN2CCN(c3ccccn3)CC2)oc1C`, the “Percent Effect” value came to -3.101%.
`Cc1ccc(C)c(OCCNC(=O)[C@@H]2CCCCN2)c1`: the “Percent Effect” value is reported as -1.478%.
The same measure for `Cc1cnn(CC2CN(CCS(=O)(=O)C(F)(F)F)CCO2)c1` (configuration not stated): -38.13%.
The result for `Cc1ccoc1-c1nnc(CN2CCCC(Cn3cncn3)C2)o1` (configuration not stated) reads -5.411%; that for `CCN(CC1CCCCO1)C(=O)CCNC(=O)c1ccccc1F` (configuration not stated), 0.5335%; that for `O=C(O)C1(n2cccn2)CCN(c2nc(-c3ccccc3)no2)CC1`, -0.7442%.
As for `COCCN(Cc1ccccc1Cl)c1nc(CCN)nc2ccccc12`, the “Percent Effect” value came to 116.2%.
`O=C1CCC(C(=O)NCCOc2ccccc2-c2ccccc2)CN1` (configuration not stated): the “Percent Effect” value amounted to 30.95%.
Take `CN(Cc1cn[nH]c1-c1ccc(F)cc1)C(=O)CCC1CC1`: the “Percent Effect” value is given as -8.61%.
As for `O=C(Nc1cccnc1)C1=Cc2ccccc2OC1`, the “Percent Effect” value was 18.82%.
Turning to `NC(=O)CN1CCCN(C(=O)c2ccn(-c3ccc(F)cc3)n2)CC1`, the “Percent Effect” value is recorded as 9.69%.
The result for `Cn1cc(CN2CCn3c(CNC(=O)c4cccn4C)cnc3C2)cn1.O=C(O)C(F)(F)F` reads -0.1323%; that for `Cc1cnn(CC2CN(Cc3nc(C4CC4)no3)CCO2)c1` (configuration not stated), 115.6%; that for `COc1ccccc1CN1CCC(O)(Cn2ccc3ncccc32)CC1`, 82.78%.
For `CC(NC(=O)NCCCN(C)C)c1ccc2c(c1)CCC(=O)N2` (configuration not stated), the “Percent Effect” value was 1.464%.
Take `COc1ccccc1CC1CCCN(CC(=O)N2CCOCC2)C1` (configuration not stated): the “Percent Effect” value is recorded as 1.243%.
Take `Cc1nn(CCO)c(C)c1CNCc1cccnc1N(C)C`: the “Percent Effect” value stood at 113.9%.
As for `Cc1cc(CN(C)C(=O)C2CCCN(C(=O)c3cccs3)C2)no1` (configuration not stated), the “Percent Effect” value is -2.385%.
Turning to `Cc1ccc(CC(=O)NC(C)C(=O)N2CCS(=O)(=O)CC2)cc1` (configuration not stated), the “Percent Effect” value is listed as -13.94%.
Take `CC(C)C(C)NC(=O)Nc1ccc(CC(N)=O)cc1` (configuration not stated): the “Percent Effect” value is recorded as 98.71%.
As for `CS(=O)(=O)N1CCN2C(=O)N(C3CCCCC3)C[C@H]2C1`, the “Percent Effect” value turned out to be -8.389%.
`CC(C)n1cc(C(=O)NCC(CO)Cc2cccs2)cn1` (configuration not stated): the “Percent Effect” value is listed as 100.7%.
`CCCC(NC(=O)c1cc(C)n(C2CC2)c1C)c1nnn[nH]1` (configuration not stated): the “Percent Effect” value is 4.085%.
For the compound `Cc1nn(C)c2nc(N(C)CCN(C)C)sc12`, the “Percent Effect” value turned out to be -12.15%.
The same measure for `Cc1nc(C)n(CC2CN(Cc3cccs3)Cc3nccn3C2)n1.O=C(O)C(F)(F)F` (configuration not stated): 12.7%; for `COc1cc(C2CC(=O)Oc3cc(C)[nH]c(=O)c32)ccc1OC(F)F` (configuration not stated): 2.33%; for `CCOCC(=O)N1CCc2c(ncnc2N2CCOCC2)C1`: -19.06%.
Take `CC(C)NC(=O)N1CCC(c2nnc3ccc(C(=O)N(C)C)cn23)C1` (configuration not stated): the “Percent Effect” value is listed as 2.89%.
On to `CNC(=O)c1nc2c(s1)CCN(C(=O)c1cccnc1)CC2.O=C(O)C(F)(F)F`, for which the “Percent Effect” value is reported as -13.23%.
With `O=C(Nc1cc(N2CCOCC2)ncn1)c1cnccn1`, the “Percent Effect” value is recorded as -2.836%.
Turning to `COCCOc1ccccc1C(=O)N1CCCCC1c1nccs1` (configuration not stated), the “Percent Effect” value is listed as 1.225%.
As for `Cn1c(-c2ccccc2Cl)nc2cc(C(=O)NCCS(C)(=O)=O)cnc21`, the “Percent Effect” value is given as 0.8241%.
With `O=C(NCCNc1ncccn1)N(Cc1ccc(F)cc1F)C1CC1`, the “Percent Effect” value worked out at -5.455%.
Consider `COCC(=O)N1Cc2cn(C)nc2C(COc2cccnc2)C1` (configuration not stated), for which the “Percent Effect” value is listed as -3.351%.
The result for `Cc1cnn(CC2CCCCN2C(=O)c2ccc3[nH]cnc3c2)c1` (configuration not stated) reads 112.2%; that for `Cc1ccc(C(=O)N2CC[C@@]3(O)CCN(C(=O)N(C)C)C[C@H]3C2)cc1Cl`, -5.057%; that for `CC(=O)N1CCN(Cc2c(C)ccc3ccccc23)CC(O)C1` (configuration not stated), 0.367%.
On to `CN(Cc1ccccc1)C(=O)c1cc2c(c(S(N)(=O)=O)c1)CCC2`, for which the “Percent Effect” value was determined as -0.2198%.
With `O=C(O)C(F)(F)F.O=C(O)C(F)(F)F.O=C(O)C(F)(F)F.c1cncc(CN2CCCC3(COCCN(c4cnccn4)C3)C2)c1` (configuration not stated), the “Percent Effect” value is recorded as -4.353%.
Take `CC1Cc2ccccc2N1Cc1occc1C(=O)O` (configuration not stated): the “Percent Effect” value is listed as -32.9%.
Turning to `CN(C)CCN1C(=O)CCCC12CCCN(C(=O)c1ccncc1)C2.O=C(O)C(F)(F)F.O=C(O)C(F)(F)F` (configuration not stated), the “Percent Effect” value is given as 106.1%.
For `CCc1nccn1CCC(=O)N1CC[C@H](CO)[C@H](O)C1`, the “Percent Effect” value was -12.26%.
The result for `CCS(=O)(=O)N1CCc2nc(N3CCOCC3)nc(N(C)C)c2CC1` reads -7.887%; that for `CCS(=O)(=O)N1Cc2nccn2CC(CN2CCCC2)C1` (configuration not stated), -0.1339%.
Take `COc1ccc(Cc2ncc3c(n2)CN(C(=O)CCO)C3)cc1`: the “Percent Effect” value is -39.39%.
Turning to `CCOCC(=O)N1CCC(c2nccn2C)CC1`, the “Percent Effect” value is listed as -1.738%.
With `N#Cc1ccc(C2CC(=O)Nc3c2cnn3C2CCCC2)cc1` (configuration not stated), the “Percent Effect” value is recorded as 11.66%.
As to `CC(C)c1cc(NCC(O)c2ccncc2)n2nccc2n1` (configuration not stated), the “Percent Effect” value is -8.35%.
With `Cc1ccc(N2CCN(CC3CC3)C3(CCN(C(C)C)CC3)C2=O)cn1.O=C(O)C(F)(F)F`, the “Percent Effect” value was determined as -1.753%.
`CCN(CC)Cc1cc(C(=O)N2CCCC(O)(CO)C2)c(C)o1` (configuration not stated): the “Percent Effect” value was 4.357%.
Regarding `CS(=O)(=O)CCN(Cc1cccc(O)c1)C1CCC(O)CC1` (configuration not stated), the “Percent Effect” value amounted to -5.154%.
On to `CCN(CC)C(=O)Cn1nc(C(C)C)c2cnn(C(C)(C)C)c2c1=O`, for which the “Percent Effect” value worked out at 8.022%.
As to `CNC(=O)c1cc2c(nc1NCC(C)C)CCN(C)CC2.O=C(O)C(F)(F)F.O=C(O)C(F)(F)F`, the “Percent Effect” value was -3.691%.
Take `Cc1cnc(CNS(=O)(=O)CCC2CCCO2)o1` (configuration not stated): the “Percent Effect” value is recorded as -9.077%.
With `CCCC(O)CNc1cncc(Br)c1` (configuration not stated), the “Percent Effect” value is listed as -5%.
Regarding `CN(C(=O)Cc1ccc(NC(=O)NC2CC2)cc1)c1ccccc1`, the “Percent Effect” value turned out to be 5.932%.
For `CCNC(=O)CNS(=O)(=O)Cc1cc(-c2ccccc2)no1`, the “Percent Effect” value amounted to -10.1%.
As for `Nc1nc(CCNc2ncnc3c2CCN(C(=O)C2CC2)C3)cs1`, the “Percent Effect” value was found to be -7.691%.
The result for `Cc1ccc(C(C)NC(=O)CNCCn2cccn2)cc1C` (configuration not stated) reads 67.97%.
For `CCOC(=O)COC1CCN(C(C)=O)CC(=O)N(C)c2ccccc21` (configuration not stated), the “Percent Effect” value was 107.2%.
`CC(CNC(=O)Nc1ccc(C#N)cc1)N1CCc2ccccc21` (configuration not stated): the “Percent Effect” value is listed as 15.75%.
The same measure for `CCN(C)S(=O)(=O)N1CCCC(CO)(CC=C(C)C)C1` (configuration not stated): -20.38%; for `CCc1nc(C2CCCN(C(=O)CN(C)S(C)(=O)=O)C2)no1` (configuration not stated): 1.006%; for `CCN(CC)Cc1cc(=O)n2c(n1)CN(S(=O)(=O)C1CC1)CCC2.O=C(O)C(F)(F)F`: 115.6%.
Take `COc1ccc(F)cc1C(=O)Nc1nnc(C)s1`: the “Percent Effect” value came out at 1.67%.
As for `Cc1cc(C2CCCN(C(=O)COc3ccccc3F)C2)n[nH]1` (configuration not stated), the “Percent Effect” value is listed as -9.054%.
As to `CC1(C)O[C@@](C)([C@H]2CC3(CCN(c4cnccn4)CC3)CO2)CC[C@@H]1O`, the “Percent Effect” value is listed as 106.3%.
Consider `Cc1c(CN2CCCC2(C)C(=O)N2CCOCC2)cnn1C` (configuration not stated), for which the “Percent Effect” value was 169.3%.
Consider `Cl.O=C(NCCn1nc(C2CCNC2)c2cccnc21)c1ccccn1` (configuration not stated), for which the “Percent Effect” value was 108.3%.
The result for `COCCNC(=O)N1CCN(C(C)C(=O)NC2CCCC2)CC1` (configuration not stated) reads -10.58%.
The result for `Cc1cc(C)nc(C2CCCN2C(=O)c2cnccn2)n1` (configuration not stated) reads 104.9%.
Turning to `N#CCSCCCN1CCN(C(=O)c2cccc(Cl)c2)CC1`, the “Percent Effect” value was determined as 87.64%.
As to `O=C(NCCCn1cncn1)N1CCCC(N2CCCC2)C1` (configuration not stated), the “Percent Effect” value was determined as -12.43%.
The result for `COCCNC(=O)N1CCN(C(C)C(=O)NC(C)C)CC1` (configuration not stated) reads 2.251%.
